The whole screen tested about 39,000 compounds, of which about 3,300 (8.5%) were called active. The sample holds actives, similar compounds and a random draw of the others, so the mix is not that of the screen.
The compounds below were run on HepG2 (assay: cytotoxicity call (relative viability < 0.9)). Conditions: 10 µM.

Compound	cytotoxicity call
C[C@H](CO)N1C[C@H](C)[C@@H](CN(C)C(=O)Nc2ccc(F)cc2)Oc2ccc(NC(=O)Nc3ccc(C(F)(F)F)cc3)cc2C1=O	inactive
CNC[C@@H]1OCCCC[C@@H](C)Oc2ccc(NC(=O)c3ccncc3)cc2C(=O)N([C@H](C)CO)C[C@@H]1C	inactive
C=CCCC(=O)N(C)[C@H](C)[C@@H](OC(=O)[C@@H]1[C@@H]2C=C[C@]3(O2)[C@H](CN(CC=C)Cc2ccccc2)N(C(C)(C)C)C(=O)[C@@H]13)c1ccccc1	inactive
C[C@H]1CCCCO[C@@H](CN(C)CC2CCCCC2)[C@@H](C)CN([C@@H](C)CO)C(=O)c2cc(NS(=O)(=O)c3ccc(F)cc3)ccc2O1	inactive
C[C@@H]1CCCCO[C@H](CN(C)C(=O)Nc2ccccc2)[C@H](C)CN([C@@H](C)CO)C(=O)c2cc(NS(=O)(=O)c3ccc(F)cc3)ccc2O1	inactive
COc1ccc(C(=O)Nc2ccc3c(c2)C(=O)N(C)[C@@H]2CC[C@H](CC(=O)NCC4CC4)O[C@H]2CO3)cc1	active
C[C@@H]1CN([C@@H](C)CO)C(=O)c2cc(C#CCc3ccccc3)cnc2O[C@H]1CN(C)CC1CCOCC1	inactive
C[C@H]1CN([C@@H](C)CO)C(=O)Cc2cc(NS(=O)(=O)c3ccc(Cl)cc3)ccc2O[C@@H]1CN(C)Cc1ccc(C(F)(F)F)cc1	active
COc1ccc(NC(=O)Nc2ccc3c(c2)C(=O)N([C@H](C)CO)C[C@H](C)[C@@H](CN(C)CC2CC2)OCCCC[C@@H](C)O3)cc1	inactive
Cc1ccc(S(=O)(=O)N(C)C[C@H]2Oc3ncc(C#CCC(C)C)cc3C(=O)N([C@@H](C)CO)C[C@@H]2C)cc1	inactive
C[C@H]1CCCCO[C@H](CN(C)Cc2ccc(C(=O)Nc3ccccc3N)cc2)[C@@H](C)CN([C@@H](C)CO)C(=O)c2cc(N(C)C)ccc2O1	inactive
C[C@@H]1CCCCO[C@H](CN(C)C(=O)NC2CCCCC2)[C@@H](C)CN([C@H](C)CO)C(=O)c2cc(NC(=O)Nc3ccccc3)ccc2O1	inactive
C[C@@H]1CN([C@H](C)CO)C(=O)Cc2cc(NC(=O)Cc3ccccc3)ccc2O[C@@H]1CN(C)S(=O)(=O)c1ccccc1	inactive
COc1ccc(S(=O)(=O)N(C)C[C@H]2OCCCC[C@@H](C)Oc3ccc(NC(=O)Nc4ccc(C(F)(F)F)cc4)cc3C(=O)N([C@@H](C)CO)C[C@H]2C)cc1	active
COc1ccc(CN(C)C[C@H]2OCCCC[C@H](C)Oc3ccc(NC(=O)Nc4ccc(F)cc4)cc3C(=O)N([C@@H](C)CO)C[C@@H]2C)cc1	inactive
CN1C2CCC1CC(OC(=O)c1c[nH]c3ccccc13)C2.Cl (centres undefined)	inactive
Cc1noc(C)c1NC(=O)N(C)C[C@H]1OCCCC[C@H](C)Oc2ccc(NS(=O)(=O)c3ccccc3)cc2C(=O)N([C@@H](C)CO)C[C@H]1C	inactive
C[C@@H]1CCCCO[C@H](CN(C)S(=O)(=O)c2ccc(Cl)cc2)[C@@H](C)CN([C@@H](C)CO)C(=O)c2cc(NS(=O)(=O)c3cccs3)ccc2O1	inactive
C=CCOC(=O)[C@@H]1[C@H]2C(=O)O[C@H](c3ccccc3)[C@H](c3ccccc3)N2[C@H](c2ccc(OCCOC(=O)[C@@H]3C[C@@H]4C(=O)NCC(=O)N4[C@@H]3c3cccc(OCCO)c3)cc2)[C@@]12C(=O)Nc1ccccc12	inactive
COc1ccc(NC(=O)N(C)C[C@H]2Oc3ccc(NC(=O)CCN4CCOCC4)cc3C(=O)N([C@@H](C)CO)C[C@H]2C)cc1	inactive

Compound	cytotoxicity call
C[C@@H]1CN([C@@H](C)CO)C(=O)c2cccc(NC(=O)C3CC3)c2O[C@@H]1CN(C)S(=O)(=O)c1cccs1	inactive
COc1ccc2c3c([nH]c2c1)[C@@H](CO)N(C[C@]13CCN(CC1)Cc1ccccc1OC)C(=O)Nc1ccc(cc1)F	active
C[C@@H]1CCCCO[C@@H](CN(C)Cc2ccc3c(c2)OCO3)[C@H](C)CN([C@H](C)CO)C(=O)c2cc(NC(=O)CCC(F)(F)F)ccc2O1	inactive
CC(C)NC(=O)N(C)C[C@H]1Oc2ccc(NC(=O)c3ccncc3)cc2CC(=O)N([C@@H](C)CO)C[C@H]1C	inactive
CC(=O)[C@]1(O)Cc2c(O)c3c(c(O)c2[C@@H](O[C@@H]2C[C@@H](N)[C@H](O)[C@@H](C)O2)C1)C(=O)c1c(O)cccc1C3=O	active
CNC(=O)CN(C#N)c1nc(N(C)C)nc(N(C)C)n1	inactive
O=C(CCCN1CCN(c2ccccn2)CC1)c1ccc(F)cc1	inactive
C[C@H](CO)N1C[C@H](C)[C@@H](CN(C)Cc2ccc(Oc3ccccc3)cc2)Oc2ccc(NC(=O)Cc3ccccc3)cc2CC1=O	inactive
C[C@@H]1CN([C@@H](C)CO)C(=O)c2cc(NC(=O)Nc3ccccc3)ccc2O[C@H]1CN(C)S(=O)(=O)c1cn(C)cn1	inactive
O=C(O)CCCNc1n[nH]c(=O)[nH]c1=O	inactive
COc1ccc(NC(=O)Nc2ccc3c(c2)CC(=O)N([C@H](C)CO)C[C@H](C)[C@H](CN(C)Cc2ccc(C(F)(F)F)cc2)O3)cc1	active
Cc1noc(C)c1NC(=O)N(C)C[C@@H]1OCCCC[C@H](C)Oc2ccc(NS(=O)(=O)c3cccs3)cc2C(=O)N([C@@H](C)CO)C[C@H]1C	inactive
COc1ccc(NC(=O)N(C)C[C@H]2Oc3c(NC(=O)C4CCOCC4)cccc3C(=O)N([C@@H](C)CO)C[C@H]2C)cc1	inactive
CCNC(=O)[C@H]1[C@H](CO)[C@H]2Cn3c(ccc(-c4ccc(OC)cc4)c3=O)[C@@H]1N2S(C)(=O)=O	inactive
C[C@@H]1CN([C@H](C)CO)S(=O)(=O)c2ccc(Br)cc2O[C@H]1CN(C)C(=O)c1cnccn1	inactive
O=C(C[C@H]1C[C@@H]2c3cc(NC(=O)NC4CCCC4)ccc3O[C@@H]2[C@@H](CO)O1)NCc1ccc2c(c1)OCO2	inactive
C[C@@H]1CCCCO[C@H](CN(C)Cc2ccc(C(F)(F)F)cc2)[C@@H](C)CN([C@@H](C)CO)C(=O)c2cc(NC(=O)c3ccncc3)ccc2O1	inactive
C[C@@H]1CN([C@H](C)CO)C(=O)c2cc(NC(=O)c3ccccc3)ccc2O[C@@H](C)CCCCO[C@@H]1CN(C)Cc1ccc2c(c1)OCO2	active
C[C@@H]1CCCCO[C@@H](CN(C)Cc2ccc(C(=O)O)cc2)[C@H](C)CN([C@@H](C)CO)C(=O)c2cc(NS(=O)(=O)c3ccc(F)cc3)ccc2O1	inactive

— the antibiotic and cytotoxicity screens of Wong et al. (2023)
